Laboratory results from PubChem BioAssay (EPA / NIEHS).
Records with an inconclusive call do not appear. Some structures have more than one record in an assay (separate samples or runs), and their calls can disagree. The source made the active and inactive calls. How the source made its calls, unless noted: active means hit-call score of the fitted dose curve at least 0.9, where 1 is the maximum; inactive means score below 0.9.

Columns and labels:
[1] = biological target: human CYP19A1, CYP19A1 (gene 1588) (UniProt P11511); assay: NVS_ADME_hCYP19A1: NovaScreen (NVS) CYP450-related Enzyme Activity (ADME) Assay for human CYP19A1 (AID 2283098; active means hit-call score of the fitted dose curve at least 0.9, where 1 is the maximum;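 on AC50: potency for inhibitors seen as loss of fluorescent enzyme signal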)
Summary of the method: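 Fluorescence intensity read-out; activity taken as signal loss relative to acetonitrile vehicle. Extracted enzyme, specific substrate, no cells, 0.5 h exposure. Duplicate single-point screen at 10 uM, then concentration–response follow-up for actives.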

[2] = read-out: Monocyte Chemoattractant Protein-1 (MCP1), CCL2 (gene 6347); assay: BSK_LPS_MCP1: BioMAP Diversity Plus: LPS Assay for Monocyte Chemoattractant Protein-1 (MCP1) Biomarker Activity (AID 2283081); details: primary human HUVEC with PBMC; actives raise or lower the signal;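 on AC50: secreted MCP-1 protein quantified by ELISA in culture supernatant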
Summary of the method: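 Human umbilical vein endothelial cells co-cultured with PBMC, LPS-stimulated; secreted MCP-1 measured by ELISA 24 h after compound addition. Bidirectional curve fitting against DMSO baseline; SRB total-protein staining in parallel cultures for cytotoxicity.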

[3] = read-out: Macrophage colony-stimulating factor (MCSF), CSF1 (gene 1435); assay: BSK_LPS_MCSF: BioMAP Diversity Plus: LPS Assay for Macrophage colony-stimulating factor (MCSF) Biomarker Activity (AID 2283083); details: primary human HUVEC with PBMC; actives raise or lower the signal
Summary of the method: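 HUVEC–PBMC co-culture, M-CSF measured by ELISA 24 h after chemical dosing. Fitted in both directions relative to DMSO as negative control; overt cytotoxicity assessed by SRB total-protein staining in parallel cultures.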

[4] = read-out: Tumor necrosis factor (Homo sapiens) (UniProt P01375); assay: BSK_LPS_TNFa: BioMAP Diversity Plus: LPS Assay for Tumour Necrosis Factor alpha (TNFa) Biomarker Activity (AID 2283085); details: primary human HUVEC with PBMC; actives raise or lower the signal;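 on AC50: TNFa protein level quantified by ELISA in the co-culture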
Summary of the method: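 ELISA-based TNFa endpoint in a human endothelial–PBMC co-culture sampled 24 h post-exposure. Curves were fitted in both directions using DMSO as baseline of activity.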

[5] = read-out: Vascular cell adhesion molecule 1 (VCAM1), VCAM1 (gene 7412); assay: BSK_LPS_VCAM1: BioMAP Diversity Plus: LPS Assay for Vascular cell adhesion molecule 1 (VCAM1) Biomarker Activity (AID 2283086); details: primary human HUVEC with PBMC; actives raise or lower the signal
Summary of the method: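 Measured by ELISA: VCAM-1 in LPS-activated HUVEC/PBMC co-cultures 24 h after treatment. Values reflect bidirectional fitting with DMSO as baseline.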

CD38, CD38 (gene 952) = assay: BSK_SAg_CD38: BioMAP Diversity Plus: SAg Assay for CD38 Biomarker Activity (AID 2283087); details: primary human HUVEC with PBMC; actives raise or lower the signal
Summary of the method: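 Measures CD38 on a human endothelial/PBMC co-culture driven by SEB and TSST-1, 24 h after compound exposure, using ELISA with fluorescence detection; DMSO defines baseline for bidirectional curve fitting.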

CD40, CD40 (gene 958) = assay: BSK_SAg_CD40: BioMAP Diversity Plus: SAg Assay for CD40 Biomarker Activity (AID 2283088); details: primary human HUVEC with PBMC; actives raise or lower the signal
Summary of the method: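 HUVEC plus PBMC co-culture, superantigen-activated, with CD40 read by ELISA 24 h after dosing. Curves fitted in both directions against DMSO. Overt cytotoxicity checked by parallel SRB total-protein staining.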

CD69, CD69 (gene 969) = assay: BSK_SAg_CD69: BioMAP Diversity Plus: SAg Assay for CD69 Biomarker Activity (AID 2283089); details: primary human HUVEC with PBMC; actives raise or lower the signal;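 on AC50: cell surface CD69 protein quantified by ELISA with fluorescence detection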
Summary of the method: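 ELISA, fluorescence read-out: CD69 on human umbilical vein endothelial cell + PBMC co-culture, 24 h post-dosing. Gain or loss of signal fitted bidirectionally against DMSO baseline.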

[6] = read-out: Monocyte Chemoattractant Protein-1 (MCP1), CCL2 (gene 6347); assay: BSK_SAg_MCP1: BioMAP Diversity Plus: SAg Assay for Monocyte Chemoattractant Protein-1 (MCP1) Biomarker Activity (AID 2283090); details: primary human HUVEC with PBMC; actives raise or lower the signal
Summary of the method: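 Values derive from bidirectional fitting of ELISA-measured MCP1 against DMSO controls. Readings were taken 24 h after dosing human vascular endothelial cells co-cultured with peripheral blood mononuclear cells under superantigen stimulation.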

[7] = read-out: E-selectin (Homo sapiens) (UniProt P16581); assay: BSK_SAg_Eselectin: BioMAP Diversity Plus: SAg Assay for Eselectin Biomarker Activity (AID 2283091); details: primary human HUVEC with PBMC; actives raise or lower the signal
Summary of the method: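 Human umbilical vein endothelial cells co-cultured with peripheral blood mononuclear cells, SAg system. E-selectin is measured by ELISA 24 h after dosing and fitted bidirectionally against DMSO. Cytotoxicity is checked by SRB staining of parallel cultures.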

[8] = read-out: Monokine induced gamma interferon (MIG), CXCL9 (gene 4283); assay: BSK_SAg_MIG: BioMAP Diversity Plus: SAg Assay for Monokine induced gamma interferon (MIG) Biomarker Activity (AID 2283092); details: primary human HUVEC with PBMC; actives raise or lower the signal
Summary of the method: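 ELISA readout of MIG/CXCL9; primary human umbilical vein endothelial cells co-cultured with peripheral blood mononuclear cells; 24 h post-dose; gain/loss fit vs DMSO baseline.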

[9] = BSK_SAg_PBMCCytotoxicity: PBMC Cytotoxicity Assessment in the BioMAP Diversity Plus: SAg Assay (AID 2283093); details: primary human HUVEC with PBMC;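 further: fitted both ways against DMSO so a hit may be loss or gain of signal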;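 on AC50: PBMC superantigen activated with SEB plus TSST-1 one hour after compound addition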
Summary of the method: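 PBMC viability by Alamar Blue reduction, fluorescence read at 546/580 nm after 6 h dye exposure. Cells were dosed 1 h before SEB plus TSST-1 activation (20 ng/mL final each), then held 90 h; endothelial/PBMC human co-culture.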

[10] = read-out: Interleukin-8 (IL8), CXCL8 (gene 3576); assay: BSK_SAg_IL8: BioMAP Diversity Plus: SAg Assay for Interleukin-8 (IL8) Biomarker Activity (AID 2283094); details: primary human HUVEC with PBMC; actives raise or lower the signal
Summary of the method: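 Primary human endothelial cells with PBMC, exposed 24 h; IL-8 determined by ELISA, analysed bidirectionally relative to DMSO.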

[11] = BSK_SAg_Proliferation: Cell Proliferation Assessment in the BioMAP Diversity Plus: SAg Assay (AID 2283095); details: primary human HUVEC with PBMC;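 further: relative cell number as total protein by SRB absorbance in sub-confluent culture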
Summary of the method: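 A human primary co-culture of umbilical vein endothelium and blood mononuclear cells receives compound; relative cell number is quantified at 96 h by SRB staining and 560 nm absorbance, with DMSO-referenced bidirectional curve fitting.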

[12] = BSK_SAg_SRB: Viability Assessment in the BioMAP Diversity Plus: SAg Assay (AID 2283096); details: primary human HUVEC with PBMC;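 further: cells read one day after compound addition; hits may be either gain or loss of signal compared with DMSO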
Summary of the method: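 Compounds were added to a human vascular co-culture of umbilical vein endothelium and PBMC. After 24 h, parallel cultures were fixed with 10% TCA, stained with 0.1% sulforhodamine B and read at 560 nm. Gain or loss of signal was fitted relative to DMSO.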

[13] = read-out: Tissue Factor, F3 (gene 2152); assay: BSK_LPS_TissueFactor: BioMAP Diversity Plus: LPS Assay for Tissue Factor Biomarker Activity (AID 2283084); details: primary human HUVEC with PBMC; actives raise or lower the signal
Summary of the method: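 Human umbilical vein endothelial cells co-cultured with PBMC were dosed with compound. Cell-surface CD142 was measured by ELISA 24 h later. Activity was fitted bidirectionally against DMSO, with SRB total-protein staining in parallel cultures for cytotoxicity.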

[14] = biological target: human CYP2B6, CYP2B6 (gene 1555) (UniProt P20813); assay: NVS_ADME_hCYP2B6: NovaScreen (NVS) CYP450-related Enzyme Activity (ADME) Assay for human CYP2B6 (AID 2283101; active means hit-call score of the fitted dose curve at least 0.9, where 1 is the maximum)
Summary of the method: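 Fluorescence-based enzyme activity of recombinant human CYP2B6, measured 1 h post-dose against acetonitrile vehicle baseline. Screened at a single concentration of 10 uM in duplicate before concentration-response follow-up.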

[15] = biological target: human CYP1A2, CYP1A2 (gene 1544) (UniProt P05177); assay: NVS_ADME_hCYP1A2: NovaScreen (NVS) CYP450-related Enzyme Activity (ADME) Assay for human CYP1A2 (AID 2283102; active means hit-call score of the fitted dose curve at least 0.9, where 1 is the maximum;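 further: potency for inhibition since loss of fluorescence marks reduced CYP1A2 activity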)
Summary of the method: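 Recombinant human CYP1A2 from insect cells, cell-free, fluorogenic substrate; read 0.5 h after dosing with loss of fluorescence signal indicating inhibition. Primary screen in duplicate at 10 uM, acetonitrile as negative control.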

[16] = biological target: human CYP2A6, CYP2A6 (gene 1548) (UniProt P11509); assay: NVS_ADME_hCYP2A6: NovaScreen (NVS) CYP450-related Enzyme Activity (ADME) Assay for human CYP2A6 (AID 2283099; active means hit-call score of the fitted dose curve at least 0.9, where 1 is the maximum)
Summary of the method: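 Recombinant human CYP2A6 expressed in insect cells, cell-free; fluorogenic substrate turnover read by fluorescence intensity 0.5 h after dosing. Primary screen 10 uM in duplicate, then concentration-response up to 20 uM; acetonitrile as negative control.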

Sequence of human CYP19A1, CYP19A1 (gene 1588) (P11511 whole entry, looked up): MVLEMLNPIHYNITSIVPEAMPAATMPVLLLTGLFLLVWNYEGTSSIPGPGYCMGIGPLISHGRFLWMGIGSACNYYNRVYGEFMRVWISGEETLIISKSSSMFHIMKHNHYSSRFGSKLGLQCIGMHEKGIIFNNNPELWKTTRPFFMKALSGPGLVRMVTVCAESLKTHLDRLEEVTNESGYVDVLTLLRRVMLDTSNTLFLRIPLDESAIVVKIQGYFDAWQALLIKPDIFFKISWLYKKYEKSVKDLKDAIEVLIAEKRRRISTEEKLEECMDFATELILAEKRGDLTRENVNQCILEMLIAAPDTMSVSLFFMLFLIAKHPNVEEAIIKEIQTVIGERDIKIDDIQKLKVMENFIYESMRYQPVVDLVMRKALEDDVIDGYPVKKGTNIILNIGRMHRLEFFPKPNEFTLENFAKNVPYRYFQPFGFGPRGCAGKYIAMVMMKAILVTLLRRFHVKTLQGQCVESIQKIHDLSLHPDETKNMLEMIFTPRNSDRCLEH
Sequence of Tumor necrosis factor (Homo sapiens) (P01375 whole entry, looked up): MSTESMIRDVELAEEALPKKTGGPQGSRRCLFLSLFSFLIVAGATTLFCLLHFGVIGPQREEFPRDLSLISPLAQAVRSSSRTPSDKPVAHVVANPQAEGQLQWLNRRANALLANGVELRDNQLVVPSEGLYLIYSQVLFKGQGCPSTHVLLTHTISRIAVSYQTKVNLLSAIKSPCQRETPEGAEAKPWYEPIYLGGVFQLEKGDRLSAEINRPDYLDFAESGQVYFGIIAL
Sequence of E-selectin (Homo sapiens) (P16581 whole entry, looked up): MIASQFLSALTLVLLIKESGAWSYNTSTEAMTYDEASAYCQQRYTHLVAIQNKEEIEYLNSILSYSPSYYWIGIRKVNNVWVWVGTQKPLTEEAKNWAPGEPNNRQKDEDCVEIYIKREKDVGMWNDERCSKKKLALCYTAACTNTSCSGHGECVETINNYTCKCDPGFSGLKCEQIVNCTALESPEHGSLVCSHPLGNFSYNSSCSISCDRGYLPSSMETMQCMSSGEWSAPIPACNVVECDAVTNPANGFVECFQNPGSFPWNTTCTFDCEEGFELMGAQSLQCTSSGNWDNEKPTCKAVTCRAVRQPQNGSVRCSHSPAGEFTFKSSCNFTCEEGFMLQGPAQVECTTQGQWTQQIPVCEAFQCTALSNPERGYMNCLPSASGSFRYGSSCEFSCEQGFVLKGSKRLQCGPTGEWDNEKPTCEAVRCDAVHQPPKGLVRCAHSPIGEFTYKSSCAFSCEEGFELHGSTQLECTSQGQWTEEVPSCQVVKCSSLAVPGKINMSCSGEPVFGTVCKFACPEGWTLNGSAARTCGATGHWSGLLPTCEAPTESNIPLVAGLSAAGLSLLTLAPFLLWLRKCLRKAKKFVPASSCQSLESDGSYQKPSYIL
Sequence of human CYP1A2, CYP1A2 (gene 1544) (P05177 whole entry, looked up): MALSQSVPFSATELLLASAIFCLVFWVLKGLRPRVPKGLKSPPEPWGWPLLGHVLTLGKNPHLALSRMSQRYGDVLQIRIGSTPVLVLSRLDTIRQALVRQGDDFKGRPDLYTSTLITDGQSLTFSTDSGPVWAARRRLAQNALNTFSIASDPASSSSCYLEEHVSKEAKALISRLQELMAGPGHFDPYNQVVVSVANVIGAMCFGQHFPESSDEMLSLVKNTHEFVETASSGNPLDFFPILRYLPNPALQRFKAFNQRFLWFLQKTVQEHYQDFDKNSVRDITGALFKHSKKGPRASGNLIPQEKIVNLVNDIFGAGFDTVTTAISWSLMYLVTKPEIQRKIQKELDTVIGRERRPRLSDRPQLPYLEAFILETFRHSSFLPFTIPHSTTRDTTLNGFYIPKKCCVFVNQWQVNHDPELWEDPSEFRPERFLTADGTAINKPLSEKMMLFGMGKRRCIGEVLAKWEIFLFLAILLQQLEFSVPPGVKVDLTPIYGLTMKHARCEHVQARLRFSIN
Sequence of human CYP2B6, CYP2B6 (gene 1555) (P20813 whole entry, looked up): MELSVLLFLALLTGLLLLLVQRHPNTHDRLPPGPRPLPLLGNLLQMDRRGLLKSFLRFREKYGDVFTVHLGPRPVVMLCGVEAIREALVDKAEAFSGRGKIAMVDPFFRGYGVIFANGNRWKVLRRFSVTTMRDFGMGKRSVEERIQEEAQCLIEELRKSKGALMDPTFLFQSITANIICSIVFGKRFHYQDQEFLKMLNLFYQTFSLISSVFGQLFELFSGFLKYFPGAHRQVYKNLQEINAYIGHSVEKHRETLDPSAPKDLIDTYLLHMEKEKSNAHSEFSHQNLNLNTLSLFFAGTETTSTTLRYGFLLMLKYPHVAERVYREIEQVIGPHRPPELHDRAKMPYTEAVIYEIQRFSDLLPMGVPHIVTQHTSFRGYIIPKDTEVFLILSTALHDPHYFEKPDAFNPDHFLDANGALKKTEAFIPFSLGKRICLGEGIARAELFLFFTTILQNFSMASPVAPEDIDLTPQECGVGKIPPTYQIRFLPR
Sequence of human CYP2A6, CYP2A6 (gene 1548) (P11509 whole entry, looked up): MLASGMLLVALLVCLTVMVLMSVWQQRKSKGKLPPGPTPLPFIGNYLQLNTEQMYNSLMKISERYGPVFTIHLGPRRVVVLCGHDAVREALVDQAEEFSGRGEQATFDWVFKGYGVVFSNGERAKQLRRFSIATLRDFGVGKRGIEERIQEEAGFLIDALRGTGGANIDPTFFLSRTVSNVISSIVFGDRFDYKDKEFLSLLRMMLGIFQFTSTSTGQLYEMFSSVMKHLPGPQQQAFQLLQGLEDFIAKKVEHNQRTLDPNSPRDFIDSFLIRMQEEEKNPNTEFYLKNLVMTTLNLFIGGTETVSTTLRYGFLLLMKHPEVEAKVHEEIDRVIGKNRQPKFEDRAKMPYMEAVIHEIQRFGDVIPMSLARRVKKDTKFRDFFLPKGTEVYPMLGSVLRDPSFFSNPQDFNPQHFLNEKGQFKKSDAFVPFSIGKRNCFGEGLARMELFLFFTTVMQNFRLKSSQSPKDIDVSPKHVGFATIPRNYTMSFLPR

O=C(O)Cc1cc(I)c(Oc2ccc(O)c(I)c2)c(I)c1
outcome [1]: inactive

CC1=CC(=O)/C(=C(/C)O)C(=O)O1
outcome [2]: inactive | outcome [3]: inactive | outcome [4]: inactive | outcome [5]: inactive | outcome (CD38, CD38 (gene 952)): inactive | outcome (CD40, CD40 (gene 958)): inactive | outcome (CD69, CD69 (gene 969)): inactive | outcome [6]: inactive | outcome [7]: inactive | outcome [8]: inactive | outcome [9]: inactive | outcome [10]: inactive | outcome [11]: inactive | outcome [12]: inactive | outcome [1]: inactive

CCCCOC(=O)c1ccc(O)cc1
outcome [2]: inactive | outcome [3]: inactive | outcome [13]: inactive | outcome [4]: inactive | outcome [5]: inactive | outcome (CD38, CD38 (gene 952)): inactive | outcome (CD40, CD40 (gene 958)): inactive | outcome (CD69, CD69 (gene 969)): inactive | outcome [6]: inactive | outcome [7]: inactive | outcome [8]: inactive | outcome [9]: inactive | outcome [10]: inactive | outcome [12]: inactive | AC50 [14]: 4.55 µM (active) | AC50 [15]: 2.4 µM (active)

C[C@]12CC[C@@H]3c4ccc(O)cc4CC[C@H]3[C@@H]1CC[C@H]2O
AC50 [2]: 14.1 µM (active) | AC50 [3]: 8.61 µM (active) | outcome [4]: inactive | outcome (CD38, CD38 (gene 952)): inactive | outcome (CD40, CD40 (gene 958)): inactive | outcome (CD69, CD69 (gene 969)): inactive | AC50 [6]: 15.4 µM (active) | outcome [7]: inactive | outcome [8]: inactive | outcome [9]: inactive | outcome [10]: inactive | AC50 [12]: 12.1 µM (active) | AC50 [1]: 10 µM (active) | outcome [1]: inactive

CC[C@H](NC(=O)c1cc(F)ccc1NS(=O)(=O)c1cccc2cccnc12)c1ccccc1
outcome [2]: inactive | outcome [3]: inactive | outcome [13]: inactive | outcome [4]: inactive | outcome [5]: inactive | outcome (CD38, CD38 (gene 952)): inactive | AC50 (CD40, CD40 (gene 958)): 6.29 µM (active) | AC50 (CD69, CD69 (gene 969)): 10.5 µM (active) | AC50 [6]: 5.84 µM (active) | AC50 [7]: 4 µM (active) | outcome [8]: inactive | outcome [9]: inactive | AC50 [10]: 8.99 µM (active) | outcome [12]: inactive | outcome [16]: inactive

Cc1ncc(CO)c(CO)c1O
outcome [2]: inactive | outcome [3]: inactive | outcome [4]: inactive | outcome [5]: inactive | outcome (CD38, CD38 (gene 952)): inactive | outcome (CD40, CD40 (gene 958)): inactive | outcome (CD69, CD69 (gene 969)): inactive | outcome [6]: inactive | outcome [7]: inactive | outcome [8]: inactive | outcome [9]: inactive | outcome [10]: inactive | outcome [11]: inactive | outcome [12]: inactive

CC(C)(O)c1ccc(CNC(=O)c2cccnc2Oc2ccc3nonc3c2)cc1
outcome [2]: inactive | outcome [3]: inactive | outcome [13]: inactive | AC50 [4]: 1.49 µM (active) | outcome [5]: inactive | outcome (CD38, CD38 (gene 952)): inactive | outcome (CD40, CD40 (gene 958)): inactive | outcome (CD69, CD69 (gene 969)): inactive | outcome [6]: inactive | AC50 [7]: 1.4 µM (active) | outcome [8]: inactive | outcome [9]: inactive | outcome [10]: inactive | outcome [12]: inactive

CCCCCCCCOc1ccc(C(=O)c2ccccc2)c(O)c1
outcome [2]: inactive | outcome [3]: inactive | AC50 [13]: 12.6 µM (active) | outcome [4]: inactive | outcome [5]: inactive | AC50 (CD38, CD38 (gene 952)): 15.7 µM (active) | AC50 (CD40, CD40 (gene 958)): 30.3 µM (active) | outcome (CD69, CD69 (gene 969)): inactive | outcome [6]: inactive | outcome [7]: inactive | outcome [8]: inactive | outcome [9]: inactive | outcome [10]: inactive | AC50 [12]: 30.4 µM (active) | outcome [1]: inactive

CN1C(=O)CC[C@H]1c1cccnc1
outcome [2]: inactive | outcome [3]: inactive | outcome [13]: inactive | outcome [4]: inactive | outcome [5]: inactive | outcome (CD38, CD38 (gene 952)): inactive | outcome (CD40, CD40 (gene 958)): inactive | outcome (CD69, CD69 (gene 969)): inactive | outcome [6]: inactive | outcome [7]: inactive | outcome [8]: inactive | outcome [9]: inactive | outcome [10]: inactive | outcome [12]: inactive

OC12N=C(c3ccccc3)SC1Cc1cc(Cl)ccc12 (stereo not given)
outcome [2]: inactive | outcome [3]: inactive | outcome [13]: inactive | outcome [4]: inactive | AC50 [5]: 10.3 µM (active) | outcome (CD38, CD38 (gene 952)): inactive | AC50 (CD40, CD40 (gene 958)): 20 µM (active) | outcome (CD69, CD69 (gene 969)): inactive | outcome [6]: inactive | outcome [7]: inactive | outcome [8]: inactive | AC50 [9]: 28.6 µM (active) | outcome [10]: inactive | AC50 [11]: 25.4 µM (active) | outcome [12]: inactive | AC50 [14]: 3.9 µM (active) | AC50 [15]: 0.814 µM (active)
